From PubChem BioAssay
Shiga toxin inh: Shiga toxin inhibition; Vero cells, Shiga toxin protein synthesis inhibition reporter; 9.2% of 290,000 active; inhibition, % at 38.7 µM; in the data active = inhibition mostly above about 28%, no sharp cut-off; inactive = mostly below about 43%; also: 0% is about no effect
Pf growth 48h: inhibits P. falciparum growth in the first generation, 48 h | P. falciparum luciferase growth in erythrocytes, 48 h | Potency, µM (top dose mostly 28.7 µM), inactives show at the highest dose activity change, negative = inhibition, most hits filed as inhibitors | 5.9% of 310,000 active; also: potency is read from the fitted curve at half-maximal effect; % is scaled to controls: 0 for no effect and ±100 for the full control effect
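Here the parasites carry a stable luciferase gene and grow inside erythrocytes in Albumax-based RPMI medium with compound for one erythrocytic cycle. Activity is scored as loss of luminescent signal.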
CHX counter: affects cycloheximide protein synthesis inhibition readout, counter-screen; AID 2314; cell reporter, cycloheximide protein synthesis inhibition counterscreen; 12% of 300,000 active; max response, %; in the data active = max response mostly above about 13%, no sharp cut-off; inactive = mostly below about 14%; also: read at 38.3 µM for the half of the compounds with a filed dose; 0% is about no effect
Pf growth 96h: P. falciparum growth inhibition at 96 hours | P. falciparum luciferase reporter growth, 96 h | Potency, µM (highest dose often 28.7 µM), for the others: at the highest dose activity change, negative = inhibition, most hits filed as inhibitors | 6.9% of 320,000 active | AID 504834; also: potency is read from the fitted curve at half-maximal effect; % is scaled to controls: 0 for no effect and ±100 for the full control effect
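P. falciparum expressing integrated firefly luciferase, in erythrocytes at 2% hematocrit, 0.05% parasitemia, incubated with compounds 96 h at 37 C, 5% CO2. Growth inhibition read as loss of luminescence; two-generation exposure targets delayed-death apicoplast inhibitors.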
LmPK inh: inhibitors of Leishmania mexicana pyruvate kinase | AID 1721 | Q27686 | Potency, µM (highest dose often 57.5 µM), for the others: top-dose activity change, negative = inhibition, hits mostly inhibitors | 0.37% of 290,000 active | purified LmPK, Kinase-Glo ATP luminescence, 1 h; also: potency is read from the fitted curve at half-maximal effect; % is scaled to controls: 0 for no effect and ±100 for the full control effect
Target sequence (Q27686 whole entry, looked up): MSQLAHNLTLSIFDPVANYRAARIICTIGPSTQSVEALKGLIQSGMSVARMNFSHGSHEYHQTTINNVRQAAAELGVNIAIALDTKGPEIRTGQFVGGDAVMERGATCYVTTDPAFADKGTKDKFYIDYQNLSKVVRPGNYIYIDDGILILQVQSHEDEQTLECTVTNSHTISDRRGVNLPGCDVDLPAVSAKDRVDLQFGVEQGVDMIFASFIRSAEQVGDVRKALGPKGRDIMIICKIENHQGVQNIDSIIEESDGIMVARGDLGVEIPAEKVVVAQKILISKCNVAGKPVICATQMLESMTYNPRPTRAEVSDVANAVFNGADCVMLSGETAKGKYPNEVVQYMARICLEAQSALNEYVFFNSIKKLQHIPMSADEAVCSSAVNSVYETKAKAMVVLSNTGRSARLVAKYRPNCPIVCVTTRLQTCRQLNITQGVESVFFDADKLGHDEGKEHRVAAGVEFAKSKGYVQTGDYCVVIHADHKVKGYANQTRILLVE
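In 50 mM imidazole pH 7.2 with 7 mM MgCl2, LmPK (0.1 nM) turned over PEP (0.5 mM) and ADP (0.1 mM) for 1 h at room temperature. Luciferase read-out of ATP.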
* marks the source's active call; other numbers are inactive results; ? = inconclusive; nt = no result given; [ ] = dose if it differs, or a comment. The list is not random: actives were taken first. Their share in the collection is about 22%. Unless noted, calls follow the shape of the dose curve; as a rule, active = well fitted inhibition curve with a large enough effect; inconclusive = small, poorly fitted or top-dose-only effect, or another doubt; inactive = no such curve, though single readings can be large or run the other way.

SMILES	Shiga toxin inh	Pf growth 48h	CHX counter	Pf growth 96h	LmPK inh
COc1ccc(O)c(/C=N/Nc2nc3ccccc3[nH]2)c1	81.7*	1.85µM*	49.0*	2.1%	0.0%
CNC(=S)NNC(=O)c1ccc2c(c1)OCO2	52.4*	6.8%	9.1	0.5%	0.6%
C/C(CC(=O)Nc1ccc2c(c1)OCCO2)=N\NC(=O)c1ccccn1	12.8	146.2%	11.0	27.4%	-2.2%
COc1ccc(-c2sc3cc4c(cc3c2C#CC2(N)CCCCC2)OCO4)cc1	nt	13.1µM*	nt	?	nt
O=C(NNS(=O)(=O)c1ccc(Br)cc1)c1csnn1	1.2	9.7%	11.6	0.0%	-0.1%
O=C(CSc1nnnn1-c1ccc(C(=O)O)cc1)NC1CC1	-7.3	0.7%	-3.3	?	-0.4%
COc1ccc(N(CC(=O)Nc2ccc(S(=O)(=O)N3CCOCC3)cc2)S(=O)(=O)c2ccccc2)cc1	23.0	10.4µM*	-1.2	nt	-1.3%
COc1cccc(/C=N/NC(=O)c2cc3c(OC)cccc3[nH]2)c1O	1.3	?	-2.3	1.85µM*	-0.8%
Cc1ccc(C(=O)NCC(=O)N2CCCCCCC2)cc1C	nt	39.4%	nt	31.6%	nt
CN(Cc1cnn(-c2ccccc2)c1)C(=O)C1CCC(=O)N(C2CC2)C1 (stereo not drawn)	-4.9	3.9%	-1.0	1.0%	-7.8%
Fc1ccc(CNC(=S)Nc2cccc(C(F)(F)F)c2)cc1	18.0	?	13.4*	29.5%	5.3%
O=S(=O)(CCc1nnc(-c2ccc(Br)cc2)o1)c1ccc(Cl)cc1	-13.7	nt	-6.7	-17.6%	-4.9%
Cc1oc(-c2ccccc2F)nc1CSCC(=O)NC1CCCC1	-7.5	4.2%	-4.8	1.47µM*	-4.6%
Cc1ccc(C)c(OCc2cc(C(=O)N3CCN(c4ccccc4C)CC3C)no2)c1 (stereo not drawn)	113.5*	5.7%	31.3*	11.7µM*	0.6%
Cc1ccccc1OCC(=O)Nc1ccc2c(c1)OCO2	157.0*	49.4%	32.2*	nt	2.2%
O=C(COC(=O)c1nc(Cl)ccc1Cl)NNC(=O)c1cccs1	nt	15.6%	nt	21.6%	nt
CC(=O)c1cnc(Nc2cccc(C)c2)s1	118.8*	122.1%	48.1*	53.3%	-23.5%
Cc1[nH][nH]c(=O)c1C(c1ccc(Cl)cc1)c1c(C)[nH][nH]c1=O	-10.9	-6.2%	2.0	11.0%	-11.7%
NC(=O)c1nsc(C(=O)N(c2cccc(F)c2)C(C(=O)NC2CCCC2)c2ccco2)c1N (stereo not drawn)	-14.0	4.8%	1.1	15.2%	-7.3%
COCCN(Cc1cn(C)nc1-c1ccccc1F)C(C)C	-8.9	60.2%	-2.4	9.28µM*	0.1%
Cc1cccnc1N(C(=O)Nc1ccccc1)C1=NCC(C)(C)S1	89.9	?	6.6	-22.1%	3.9%
CC(NC(=S)Nc1cccc(C(F)(F)F)c1)C(C)(C)C (stereo not drawn)	-17.1	?	-1.6	13.1µM*	-1.8%
Cc1cc(C)cc(NCc2cc(=O)oc3cc(C)c(O)cc23)c1	6.0	?	-3.4	?	1.0%
Cc1cccc(C)c1NC(=S)Nc1ccc(Cl)c(Cl)c1	16.3	?	1.7	-20.7%	4.5%
O=C(O)c1ccc(NS(=O)(=O)/C=C/c2ccccc2)cc1	11.8	?	1.0	nt	4.3%
SMILES	Shiga toxin inh	Pf growth 48h	CHX counter	Pf growth 96h	LmPK inh
O=C(NCc1nc(-c2ccc(C(F)(F)F)cc2)no1)c1cccs1	17.7	-33.6%	8.2*	35.5%	-0.1%
CC(C)c1nc(NCCN2CCOCC2)c(C#N)c2c1COC(C)(C)C2	-10.5	?	-3.4	49.1%	3.9%
Cc1nn(Cc2ccc(C(=O)N3c4ccc(F)cc4CCC3C)o2)c(C)c1Br (stereo not drawn)	-8.2	nt	9.1	13.1µM*	16.8%
Clc1ccccc1-c1nnc2sc(-c3ccncc3)nn12	-10.7	nt	-3.8	1.9%	1.5%
CCC(=O)Nc1cccc(-c2cc3ccccc3oc2=O)c1	82.6*	100.3%	60.6*	25.9%	1.5%
CCc1nnc(NC(=O)CCC(=O)Nc2ccc(Cl)cc2)s1	-4.3	7.2%	-3.1	1.9%	0.9%
CNc1nc(-c2ccc3c(c2)CCN3C(=O)CC(C)(C)C)c(C)s1	-2.4	21.9%	7.2	14.4%	-5.3%
CC(O)Cn1c(N2CCCC2)nc2c1c(=O)n(C)c(=O)n2C (stereo not drawn)	8.5	-17.8%	-0.4	101.1%	0.3%
